Experimental data published in PubChem BioAssay (EPA / NIEHS).
Where “and” joins values, the source holds several entries; their conditions need not be identical. Identical values can stand only once. Calls of active or inactive are those of the source. Rule for the calls: active = hit-call score of the fitted dose curve at least 0.9, where 1 is the maximum; inactive = score below 0.9.

Read-out: Monocyte Chemoattractant Protein-1 (MCP1), CCL2 (gene 6347)
Assay: BSK_hDFCGF_MCP1: BioMAP Diversity Plus: hDFCGF Assay for Monocyte Chemoattractant Protein-1 (MCP1) Biomarker Activity (AID 2284285)
Settings: primary human foreskin fibroblasts
Protocol: BSK_hDFCGF is a cell-based, multiplexed-readout assay that uses foreskin fibroblast, a human skin primary cell, with measurements taken at 24 hours after chemical dosing in a 96-well plate.BSK_hDFCGF_MCP1 is an assay component measured in the BSK_hDFCGF assay. It measures MCP-1 antibody related to regulation of gene expression using ELISA technology.Data from the assay component BSK_hDFCGF_MCP1 was analyzed at the endpoint, BSK_hDFCGF_MCP1, in the positive analysis fitting direction relative to DMSO as the negative control and baseline of activity. Using a type of binding reporter, gain or loss-of-signal activity can be used to understand protein changes. To generalize the intended target to other relatable targets, this assay endpoint is annotated to the 'cytokine' intended target family, where the subfamily is 'chemotactic factor'.
The levels of cell surface (or secreted, indicated by the prefix "s") biomarker endpoints were measured by ELISA. Overt cytotoxicity to cells in confluent adherent cultures (all systems other than the BT system) was assessed by measuring total protein levels using sulforhodamine B (SRB) staining in parallel cultures at the time of biomarker measurements, indicated as SRB endpoints. For proliferation assays for adherent cell types, individual cell types are cultured at sub-confluence and relative cell numbers quantified by SRB staining at time points optimized for each system (48 h: 3C and CASM3C systems; 72 h: BT and HDF3CGF systems; 96 h: SAg system). SRB was performed by staining cells with 0.1% SRB after fixation with 10% TCA and reading wells at 560 nm.Viability and proliferation of PBMC (T cells) was quantified by Alamar Blue reduction for the SAg and BT systems. For PBMC viability (referred to as PBMC Cytotoxicity within the assay endpoint names), cells were plated (75,000/well in a 96-well plate) and then chemical samples added for 1 h before addition of activators, SEB and TSST-1 (20 ng/mL final concentration each). Cells were incubated for 90 h. Then, Alamar Blue (20 uL/well) (Invitrogen, Cat DAL1100) was added for 6 h, and the plates were read with a fluorescence microplate reader at 546/580 nm (excitation/emission). For PBMC proliferation, cells were plated and activated as above but incubated for only 16 h prior to addition of Alamar Blue. Plates were read after 6 h.

SMILES	outcome	AC50
O=S(=O)(F)C(F)(F)C(F)(F)C(F)(F)C(F)(F)C(F)(F)C(F)(F)C(F)(F)C(F)(F)F	inactive	–
O=C(O)C(F)(F)OC(F)(F)C(F)(F)OC(F)(F)C(=O)O	inactive	–
OCC(F)(F)OC(F)(F)C(F)(F)OC(F)(F)CO	inactive	–
OCC(F)(F)OC(F)(F)C(F)(F)OC(F)(F)C(F)(F)OC(F)(F)CO	–	30 µM (active) and 23.7 µM (active)
C=CC(=O)OCC(F)(F)C(F)F	–	40.7 µM (active) and 41.8 µM (active)
OCC(F)(F)OC(F)(F)C(F)(F)OC(F)(F)C(F)(F)OC(F)(F)F	inactive	–
COP(=O)(CCC(=O)NCO)OC	inactive	–
O=C(O)C(F)(F)C(F)(F)C(=O)O	inactive	–
COC(=O)C(F)(F)C(F)(F)OC(F)(C(F)(F)F)C(F)(F)OC(F)=C(F)F (stereo not given)	inactive	–
CC(O)C(F)(F)C(F)(F)F (stereo not given)	inactive	–
O=C(O)C=CC(F)(C(F)(F)F)C(F)(F)F	inactive	–
FC(F)(F)C(F)(C(F)(F)F)C(F)(F)C(F)(F)CC1CO1 (stereo not given)	inactive	–
NC(=O)C(F)(F)C(F)(F)F	inactive	–
O=C(O)C(F)(F)OC(F)(F)C(F)(F)OC(F)(F)F	inactive	–
O=C(O)C(F)(OC(F)(F)C(F)(F)C(F)(F)F)C(F)(F)F (stereo not given)	inactive	–
